# High-throughput results from PubChem.
# TDP1 cell noCPT: qHTS for Inhibitors of human tyrosyl-DNA phosphodiesterase 1 (TDP1): qHTS in cells in absence of CPT; Potency, µM (doses to about 46.2 µM), actives largely listed as inhibitors; DT40 Tdp1-/- hTDP1 cells, no CPT, ATP luminescence, 48 h; AID 686978, 2013; 420,000 compounds, 15% hits; further: nearly all actives have a fitted effect of over 55% in size
#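 Seeded 400 DT40-hTDP1 cells/well (vehicle DMSO, no 20 nM CPT); pinned compounds; ≥48 hr at 37 °C; CellTiter-Glo luminescence as viability measure.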
# VP16 counter: VP16 counterscreen qHTS for inhibitors of ROR gamma transcriptional activity; Drosophila S2 Gal4-VP16 UAS-luciferase, luminescence, 20 h; Potency, µM (highest dose often 53.6 µM), hits mostly inhibitors; 310,000 compounds, 3.5% hits;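 further: Gal4-VP16 expression switched on by copper sulfate through the metallothionein promoter; nearly all actives have a fitted effect of over 50% in size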
# IL-1B inflam inh: qHTS for Inhibitors of Inflammasome Signaling: IL-1-beta AlphaLISA Primary Screen | THP-1 LPS/ATP IL-1B secretion, AlphaLISA, 16 h; active compounds read low | activity change, % at 57.5 µM | 360,000 compounds, 4.7% hits | AID 743279, 2014; in the data active means activity change below about -50%; inconclusive means mostly about -30% to -49%
#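 Secreted IL-1B measured by AlphaLISA bead assay after 16 h compound exposure of THP-1 cells; compounds (final up to 57.5 uM) added 1 h before LPS (250 ng/mL) and ATP (1.25 mM) stimulation; lower signal means less secretion.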
# LDHA inh: qHTS assay for inhibitors of human lactate dehydrogenase. L-lactate dehydrogenase A chain (Homo sapiens), P00338. purified LDHA, NADH/diaphorase-resazurin fluorescence; active compounds read low. 480,000 compounds, 0.15% hits. activity change, % (values are at about 110 or 230 µM); in the data active means activity change below about -30%; inconclusive means mostly about -25% to -30%
#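 LDH5 2 nM; NADH 0.06 mM, pyruvate 0.2 mM; 200 mM Tris pH 7.4, EDTA, Tween-20; 5 min RT. Detection: diaphorase 0.133 mg/mL + resazurin 37 µM, fluorescence ex540/em590 at 0 and 20 min; normalized to enzyme-free and DMSO wells.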
# RORg inh: qHTS for inhibitors of ROR gamma transcriptional activity; 310,000 compounds, 5.4% hits; Nuclear receptor ROR-gamma (Mus musculus), P51450; Drosophila S2 Gal4-RORgamma UAS-luciferase reporter, 20 h; Potency, µM (highest dose often 53.6 µM), usual class: inhibitors; AID 2551, 2010; further: nearly all actives have a fitted effect of over 60% in size
# Target sequence (P51450 whole entry, looked up, the tested form may be a part): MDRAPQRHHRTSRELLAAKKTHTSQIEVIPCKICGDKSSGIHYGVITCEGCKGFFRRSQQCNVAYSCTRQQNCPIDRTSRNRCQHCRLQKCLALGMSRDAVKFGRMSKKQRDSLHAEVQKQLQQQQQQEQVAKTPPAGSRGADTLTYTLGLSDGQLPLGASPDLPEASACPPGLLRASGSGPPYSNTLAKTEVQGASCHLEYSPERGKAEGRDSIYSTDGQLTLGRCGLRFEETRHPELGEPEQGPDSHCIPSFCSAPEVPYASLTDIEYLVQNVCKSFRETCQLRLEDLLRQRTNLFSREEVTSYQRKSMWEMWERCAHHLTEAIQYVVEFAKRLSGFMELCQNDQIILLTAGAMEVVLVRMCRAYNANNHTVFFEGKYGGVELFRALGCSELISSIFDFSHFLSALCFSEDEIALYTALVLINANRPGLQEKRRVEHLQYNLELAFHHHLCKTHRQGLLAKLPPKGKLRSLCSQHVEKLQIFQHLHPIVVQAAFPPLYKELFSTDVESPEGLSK
#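 Drosophila Schneider cells stably carrying a metallothionein-driven Gal4 DBD–ROR gamma fusion and a UAS-Photinus luciferase reporter were exposed to compound for 1 hr, then induced with copper sulfate (700 uM final) for 20 hr at ambient temperature before luminescence reading.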
# TDP1 cell CPT: qHTS for Inhibitors of human tyrosyl-DNA phosphodiesterase 1 (TDP1): qHTS in cells in presence of CPT; chicken DT40 Tdp1-/-;hTDP1 cells + 20 nM CPT, ATP luminescence, 48 h; Potency, µM (top dose mostly 46.2 µM), usual class: inhibitors; 420,000 compounds, 12% hits; AID 686979, 2013; further: nearly all actives have a fitted effect of over 55% in size
#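 Cell growth measured by CellTiter-Glo luminescence after a minimum 48 h, 37 C compound exposure with 20 nM CPT in Tdp1-knockout DT40 cells stably expressing hTDP1, seeded 400/well; qHTS titration format.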
# Hits are given with their value; n = inactive; u = inconclusive; x = no result shown; [ ] = dose if it differs, or a comment. In the library only some 18% were active in any assay of this set; here they are far more common. Unless noted, the call rests on the fitted dose curve; in most records, active means well fitted curve in the direction sought with a large enough effect; inconclusive means small, poorly fitted or top-dose-only effect, or another doubt; inactive means no such curve, though single readings can be large; an effect the other way counts as inactive or inconclusive.
SMILES,TDP1 cell noCPT,VP16 counter,IL-1B inflam inh,LDHA inh,RORg inh,TDP1 cell CPT
CC(C)(C)OC(=O)Nc1ccc(C(=O)NCC(c2cccs2)N2CCCC2)cc1 (stereo unspecified),x,x,x,n,x,x
Cc1ccccc1NC(=S)N(Cc1cccnc1)Cc1ccco1,n,u,n,n,n,n
COc1ccc(OC)c(C(=O)CCCCC(=O)c2cc(OC)ccc2OC)c1,18.4µM,x,n,n,x,u
COc1ccccc1S(=O)(=O)Cc1ccc(C(=O)NCCCN2CCN(c3ccc(F)cc3)CC2)o1,u,n,n,n,n,u
CCOC(=O)C1=C(C)N(C)C(=S)NC1c1ccc(Cl)cc1Cl (stereo unspecified),u,7.9µM,n,n,7.1µM,u
Cc1ccc2[nH]c(O)c(N=NC(=O)C3CC3c3ccccc3)c2c1Br (stereo unspecified),23µM,u,n,n,u,21µM
COc1ccc(C2Nc3ccccc3C(=O)N2Cc2ccco2)cc1COc1ccccc1 (stereo unspecified),x,x,x,n,x,x
O=[N+]([O-])c1ccc(CNc2ccc(F)cc2)s1,u,n,-85,n,n,n
CCOc1cc(N2CCOCC2)c(OCC)cc1NC(=O)COC(=O)c1ccc(Cl)nc1,n,x,n,n,x,n
CCOC(=O)c1c(-c2ccc(Cl)cc2)c(C#N)c(=O)n(N)c1N,0.52µM,n,n,n,n,u
COc1ccccc1N1CCN(C(=O)c2cnn(-c3ccc(C)c(C)c3)c2C2CCN(C(=O)OC(C)(C)C)CC2)CC1,21µM,x,x,n,x,21µM
Cc1ccc2nc(SCC(=O)Nc3ccc(C(N)=O)cc3)[nH]c2c1,n,n,n,n,n,n
COc1ccc(CCNC(=O)c2cc(-c3ccncc3)nc3c(Cl)cccc23)cc1OC,21µM,n,n,n,n,21µM
NS(=O)(=O)c1ccc(NC(=O)c2ccc(-c3ccccc3)cc2)cc1,n,n,n,n,n,n
Cc1nc2ccccc2n1CC(O)COc1ccccc1F (stereo unspecified),x,x,x,n,x,x
CCCCCCCCCCCCN1[C@@H](CC(=O)OC)c2cc(C(F)(F)F)ccc2S1(=O)=O,13µM,x,n,n,x,u
CN(c1ccccc1)S(=O)(=O)c1ccc(Cl)c(C(=O)OCn2nnc3ccccc3c2=O)c1,x,x,x,n,x,x
CCN=c1sc(C(=O)OC)cc(=O)n1CC,n,n,n,n,n,n
O=C(c1ccccc1)N1CCCC(C(=O)N2CCCCC2)C1 (stereo unspecified),n,n,n,n,n,n
OC[C@@H]1CN(Cc2ccc(-c3ccccc3)cc2)C[C@H](n2cnc3c(N4CCCC4)ncnc32)O1,21µM,x,n,n,x,18µM
CN(C)S(=O)(=O)N(CC(=O)Nc1ccc(Cl)c(Cl)c1)c1ccccc1,x,x,x,n,x,x
C=CCOc1ccc(C(=O)Nc2ccc(C)c(C)c2)cc1,x,x,x,n,x,x
CCCn1c(-c2ccc(OC(F)F)cc2)nc2c1c(=O)[nH]c(=O)n2Cc1ccccc1,x,x,x,n,x,x
CC1C/C(=N/N2C(=O)CSC2=S)CC(C)(C)C1 (stereo unspecified),n,n,n,n,10µM,n
O=C(CSc1ncnc2ccccc12)Nc1ccccc1Oc1ccccc1,x,x,x,n,x,x
C=CCn1c(COc2ccc(OC)cc2)nc2ccccc21,u,n,n,n,n,u
Cc1nc(-c2ccc(NC(=O)C3CC3)cc2)cs1,18µM,u,n,n,n,23µM
CCN1CCN(S(=O)(=O)c2ccc(Cl)c(C(=O)N(C)Cc3cccc(Cl)c3Cl)c2)CC1,21µM,x,-69,n,x,16µM
N#CC1(c2ccc(NC(=O)c3ccccc3F)cc2)CCCC1,u,u,-69,n,n,u
O=C(CCCO)c1ccc2c(c1)OCCO2,n,n,n,n,n,n
